# Source: the supplement of paper PMC6555819
# Tested on: RARb homodimer (NR concentration 270 nM)
# Test: PBM binding z-score (relative to random genomic background probes); higher = stronger binding; sequences stand for … in GC…GCGATTGACAGCGTAGAATGAAGG
# Procedure, shortened: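 On custom Agilent 4×180K arrays, double-stranded probes with 34-nt variable regions carried direct-repeat seeds, single-nucleotide variants, half-site ablations or random human genomic background. Ligand-free nuclear receptor dimers were applied for 1 h, and binding was read with antibodies against each partner (one per run). Binding z-scores come from regression-normalized fluorescence, with the random background probes as reference.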
row,Sequence,PBM binding z-score
1,CGTGAAAGTTCAAGGTAACGTAACAGAAAGCAGC,3.23
2,CCGACTGGGGCAAAGATTACCATACTCAGTACGA,-0.379
3,TCTCGGAGGACGCGAAGGTCAGAGCTTTCCAGAG,3.03
4,ATATGTAGGTTATCGGGTCAGTCAGTTTGCGCAT,2.84
5,CATACTAGGTCACGAAAGGTCAAAGTCGAATGAC,5.99
6,TGAATGAGGTTAAAGATCAGGGAACGTGGCGTCG,0.677
7,GTACCAAGGTCAATAGGTCGTTGATGAGTAGGCG,4.86
8,TGTCAAGGTTCAAAGGTAACGTAAGTATCCACAC,1.99
9,TCTAGGTGGTCAAAGGTCACACACTCGAAATGCG,5.07
10,ACAGACAGGTGAGGAAGGTAACTCAGGCTATCAT,0.672
11,TCGAGTAGGTTAGTCGGGGCACTCAGCCAACATA,0.461
12,CGTCAAATTTCAACTAAGGTAACGTAAAGCACGC,0.545
13,AGTCAAAGTTCATCTAGGTTACGTAAGATATGCT,4.3
14,AGTCAAAGTTCAGGAAGAGGTAACGTAAAGCACG,3.02
15,CAGCCTAGGTTAGGGCCAGTATAGGAGGAACGTT,0.216
16,GCGACTGGGGCATCATCAGGTTACCATAACTTAA,1.15
17,TCTTGTAGTTCAATAGAGGTTAAGAAAGTGCGCT,2.27
18,TCTTGTAGATCAGCAGTTTAAGAAAGCTGGCCAA,-0.447
19,AGAATGAGGTTATTAAGATTAGGGAATTGCGGTC,0.809
20,TCGAGTAGGTTAGTCGGGGCTTTCAGCCAACATA,-0.364

row,Sequence,PBM binding z-score
1,GGCACGAGGGCAAGTTGATAGCAGAGTTTGATGG,1.6
2,ATAGAAAGGTCGTGAGGTGAGTATACAGAAAGGC,3.32
3,TAAATGAGGTTATAAGATCAGGGAACGTTGCAAA,0.147
4,TCGAGTACGTTACCAATGGGGCATTCAGCTTTCT,0.0384
5,CCGACTGGGGCAAGGTTACCAGAACGCACAGCCA,1.39
6,CCTACTGGGCCAAAGGTCATTAATTCCAATGCTC,4.19
7,ATATATAGGTTAGCTGGGGTCATTCAGACTAGGC,3.92
8,ATATGTAGGTTACATCCGGGTCATTCAAGCTATG,2.89
9,CCTACTTGGCCATTCAGAGGTCATTGATCATATG,3.93
10,GATACAGGGTCAGCTAGAGGCCAGACTATGGAAA,3.59
11,CCTCCTGGGCCAAGGTCATTGATCAGTCAAAGCA,3.38
12,GCTATTAGTTGCAAGGGCAACCGAATGATTCTCG,1.12
13,ACTATTAGTTGACTTAGGGCTACCGATACGACGC,-0.0045
14,TCATATAGGTAAATGCTAGGTGAAAATCCGATCT,0.208
15,TCTAGTTGGTCAAAGGTAACACACTCGAAATGCG,1.51
16,AGAACGAGGGCACGCTGAGTTGATAGTAGAGTAG,1.25
17,ACAGACAGGTGATGAGGGTAACTCAGGCTATCAT,0.681
18,GCGACTGGGGCATCAGCAGGTTGCCATAACTTAA,0.046
19,TCAGACAGGTAAAGGTAACTCAGGTACGCAGTCG,0.829
20,ATCGAAAGGTCGACGATGTGAGTATACACCGTTT,2.66
